From PubChem BioAssay (Tox21)
Several values for one entry are separate records, joined by “and”; a condition that tells them apart may be missing. Equal values may be shown once. Results filed as inconclusive are left out. Where a call stands in place of a potency, no number is given. Some structures have more than one record in an assay (separate samples or runs), and their calls can disagree. Activity calls are given as the source filed them. The call rests on the fitted dose curve.

Molecular target: 5-hydroxytryptamine receptor 2A (Homo sapiens) (UniProt P28223)
Sequence (P28223 whole entry, looked up): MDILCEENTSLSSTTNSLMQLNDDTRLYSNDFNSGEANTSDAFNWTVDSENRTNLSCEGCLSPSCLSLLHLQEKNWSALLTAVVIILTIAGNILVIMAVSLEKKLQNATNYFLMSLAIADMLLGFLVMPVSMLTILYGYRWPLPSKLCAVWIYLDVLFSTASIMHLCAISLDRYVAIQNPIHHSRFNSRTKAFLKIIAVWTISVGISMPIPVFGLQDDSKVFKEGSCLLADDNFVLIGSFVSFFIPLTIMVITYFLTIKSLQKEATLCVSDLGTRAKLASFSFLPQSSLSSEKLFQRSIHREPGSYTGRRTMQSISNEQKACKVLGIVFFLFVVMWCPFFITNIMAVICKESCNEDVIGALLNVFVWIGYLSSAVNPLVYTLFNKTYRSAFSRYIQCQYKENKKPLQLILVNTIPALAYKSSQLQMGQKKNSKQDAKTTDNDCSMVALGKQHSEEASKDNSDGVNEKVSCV
Test: 5-hydroxytryptamine receptor 2A (HTR2A) small molecule agonists, cell-based qHTS assay (AID 1963587); further: nearly all actives have a fitted effect of over 30% in size
Conditions: HTR2A-CHO cells, calcium flux fluorescence, agonist mode; series mostly up to 76.8 µM
How it was run: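 Kinetic calcium-flux fluorescence (2 min, 1 sec intervals) after compound addition in agonist mode. HTR2A-CHO cells were cultured 18 h, then dye-loaded 1 h at 37 C.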
In the case of `Nc1cccc2ccccc12`, the Potency is reported as “inactive”. With `Cc1[nH]c(=O)n(C(C)(C)C)c(=O)c1Cl` the Potency was “inactive”. In the case of `NN=C(N)N`, the Potency is reported as “inactive”. In the case of `CC(C)CCCCCCOC(=O)c1ccccc1C(=O)OCCCCCCC(C)C`, the Potency is reported as “inactive”.

Molecular target: Muscarinic acetylcholine receptor M1 (Homo sapiens) (UniProt P11229)
Sequence (P11229 whole entry, looked up): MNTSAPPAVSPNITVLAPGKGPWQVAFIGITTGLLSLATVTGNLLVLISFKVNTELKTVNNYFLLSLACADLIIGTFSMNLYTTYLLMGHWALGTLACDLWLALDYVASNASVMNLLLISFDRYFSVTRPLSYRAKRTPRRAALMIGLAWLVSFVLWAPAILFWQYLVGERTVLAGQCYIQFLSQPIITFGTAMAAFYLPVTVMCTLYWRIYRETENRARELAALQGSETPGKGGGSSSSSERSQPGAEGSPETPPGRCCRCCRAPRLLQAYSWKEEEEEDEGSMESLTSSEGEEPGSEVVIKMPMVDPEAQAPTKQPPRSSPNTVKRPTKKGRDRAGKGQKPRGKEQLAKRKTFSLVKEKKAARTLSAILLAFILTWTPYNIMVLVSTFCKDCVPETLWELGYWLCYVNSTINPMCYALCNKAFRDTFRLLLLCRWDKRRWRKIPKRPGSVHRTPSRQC
Test: Cholinergic receptor muscarinic 1 (CHRM1) small molecule antagonists, cell-based qHTS assay (AID 1963588); further: nearly all actives have a fitted effect of over 40% in size; further: potency means the concentration at half of the fitted maximal effect
Conditions: CHRM1-CHO antagonist mode, calcium flux fluorescence; series mostly up to 61.5 µM
How it was run: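 CHRM1-CHO calcium-flux assay, antagonist mode. Cells were seeded 18 h, dye-loaded 1 h at 37 C and given compound for 5 min at RT, then acetylcholine was added at 50nM. FDSS fluorescence was read 3 min; 15 concentrations, three runs.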
In the case of `CC(C)c1ccc(OP(=O)(Oc2ccc(C(C)C)cc2)Oc2ccc(C(C)C)cc2)cc1`, the Potency is reported as “inactive”. With `Clc1cccc(Cl)c1` the Potency was “inactive”. For `ClC(Cl)c1ccccc1`, the Potency was “inactive”. For `O=P(OCC(Br)CBr)(OCC(Br)CBr)OCC(Br)CBr` (stereo not drawn), the Potency was “inactive”. In the case of `Clc1cccc(C(Cl)(Cl)Cl)n1`, the Potency is reported as “inactive”. With `COP(=O)(NC(C)=O)SC` (stereo not drawn) the Potency was “inactive”. In the case of `CC(C)N1C(=O)c2ccccc2NS1(=O)=O`, the Potency is reported as “inactive”. In the case of `CCCCn1cc[n+](C)c1`, the Potency is reported as “inactive”. In the case of `COP(=O)(OC)OC`, the Potency is reported as “inactive”. In the case of `CCOP(=S)(OCC)Oc1nc(Cl)c(Cl)cc1Cl`, the Potency is reported as “inactive”. For `CCN(CC)C(=O)/C(Cl)=C(\C)OP(=O)(OC)OC`, the Potency was “inactive”. With `CCCCCCCCCCCCCCCl` the Potency was “inactive”. For `O=C(NC(=O)c1ccccc1Cl)Nc1ccc(OC(F)(F)F)cc1`, the Potency was “inactive”. For `c1ccc(C2CO2)cc1` (stereo not drawn), the Potency was “inactive”. In the case of `ClCCOCCCl`, the Potency is reported as “inactive”. In the case of `CN=C=O`, the Potency is reported as “inactive”. In the case of `CC(O)CCO` (stereo not drawn), the Potency is reported as “inactive”. In the case of `CCCCON=O`, the Potency is reported as “inactive”. In the case of `CCOP(=S)(OCC)Oc1ccc([N+](=O)[O-])cc1`, the Potency is reported as 9.54 µM (active) and 18.3 µM (active). For `C=CC(Cl)CCl` (stereo not drawn), the Potency was “inactive”. For `CN(CCCC(=O)c1cccnc1)N=O`, the Potency was “inactive”. In the case of `Nc1ccc(Cl)cc1N`, the Potency is reported as “inactive”. For `CN(C)c1ccc(N=O)cc1`, the Potency was “inactive”. For `Cc1ccc(N)c(C)c1`, the Potency was “inactive”. For `N#CCCCCC#N`, the Potency was “inactive”. In the case of `C[C@H]1O[C@H](OC2[C@@H](O)[C@@H](O)C(O)[C@H](O)[C@H]2O)[C@@H](N)C[C@@H]1N=C(N)C(=O)O` (stereo partly drawn), the Potency is reported as “inactive”. For `CCC(C)c1ccc(O)cc1` (stereo not drawn), the Potency was “inactive”. For `CCCCC(CC)C(=O)Cl` (stereo not drawn), the Potency was “inactive”. In the case of `O=C(CCl)c1ccc(Cl)cc1Cl`, the Potency is reported as “inactive”. With `O=c1[nH]c2ccccc2n1C1CCN(CCCC(c2ccc(F)cc2)c2ccc(F)cc2)CC1` the Potency was “inactive”. In the case of `O=P(Oc1ccccc1)(Oc1ccccc1)Oc1ccccc1`, the Potency is reported as “inactive”. In the case of `Nc1cccc2ccccc12`, the Potency is reported as “inactive”. In the case of `Cc1[nH]c(=O)n(C(C)(C)C)c(=O)c1Cl`, the Potency is reported as “inactive”. With `NN=C(N)N` the Potency was “inactive”. With `O=c1[nH]c2ccccc2c(=O)o1` the Potency was “inactive”. With `CC(C)CCCCCCOC(=O)c1ccccc1C(=O)OCCCCCCC(C)C` the Potency was “inactive”.

Molecular target: Muscarinic acetylcholine receptor M1 (Homo sapiens) (UniProt P11229)
Test: Cholinergic receptor muscarinic 1 (CHRM1) small molecule agonists, cell-based qHTS assay (AID 1963589); further: nearly all actives have a fitted effect of over 35% in size; further: potency means the concentration at half of the fitted maximal effect
Conditions: CHRM1-CHO cells, agonist mode, calcium flux fluorescence; series mostly up to 76.8 µM
How it was run: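 CHO cells stably expressing human CHRM1 were loaded with calcium dye for 1 h at 37 C, then compound was added in agonist mode. Intracellular calcium fluorescence was followed kinetically at 1 s intervals. Fifteen concentrations were tested in three independent runs.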
With `CC(C)c1ccc(OP(=O)(Oc2ccc(C(C)C)cc2)Oc2ccc(C(C)C)cc2)cc1` the Potency was “inactive”. With `ClC(Cl)c1ccccc1` the Potency was “inactive”. With `O=P(OCC(Br)CBr)(OCC(Br)CBr)OCC(Br)CBr` (stereo not drawn) the Potency was “inactive”. In the case of `COP(=O)(NC(C)=O)SC` (stereo not drawn), the Potency is reported as “inactive”. With `CC(C)N1C(=O)c2ccccc2NS1(=O)=O` the Potency was “inactive”. In the case of `CCCCn1cc[n+](C)c1`, the Potency is reported as “inactive”. With `COP(=O)(OC)OC` the Potency was 49.4 µM (active) and inactive. In the case of `CCOP(=S)(OCC)Oc1nc(Cl)c(Cl)cc1Cl`, the Potency is reported as “inactive”. For `CCN(CC)C(=O)/C(Cl)=C(\C)OP(=O)(OC)OC`, the Potency was “inactive”. With `CCCCCCCCCCCCCCCl` the Potency was “inactive”. For `O=C(NC(=O)c1ccccc1Cl)Nc1ccc(OC(F)(F)F)cc1`, the Potency was “inactive”. For `CN=C=O`, the Potency was “inactive”. In the case of `CC(O)CCO` (stereo not drawn), the Potency is reported as “inactive”. For `CCCCON=O`, the Potency was “inactive”. For `CCOP(=S)(OCC)Oc1ccc([N+](=O)[O-])cc1`, the Potency was “inactive”. With `C=CC(Cl)CCl` (stereo not drawn) the Potency was “inactive”. For `CN(CCCC(=O)c1cccnc1)N=O`, the Potency was “inactive”. For `Cc1ccc(N)c(C)c1`, the Potency was “inactive”. For `N#CCCCCC#N`, the Potency was “inactive”. In the case of `C[C@H]1O[C@H](OC2[C@@H](O)[C@@H](O)C(O)[C@H](O)[C@H]2O)[C@@H](N)C[C@@H]1N=C(N)C(=O)O` (stereo partly drawn), the Potency is reported as “inactive”. For `CCC(C)c1ccc(O)cc1` (stereo not drawn), the Potency was “inactive”. With `CCCCC(CC)C(=O)Cl` (stereo not drawn) the Potency was “inactive”. For `O=C(CCl)c1ccc(Cl)cc1Cl`, the Potency was “inactive”. For `O=c1[nH]c2ccccc2n1C1CCN(CCCC(c2ccc(F)cc2)c2ccc(F)cc2)CC1`, the Potency was “inactive”. For `CCCCCCCCCCCCn1cc[n+](C)c1`, the Potency was “inactive”. In the case of `Cc1[nH]c(=O)n(C(C)(C)C)c(=O)c1Cl`, the Potency is reported as “inactive”. For `CCCCCC[n+]1ccccc1`, the Potency was “inactive”. With `NN=C(N)N` the Potency was “inactive”. For `O=c1[nH]c2ccccc2c(=O)o1`, the Potency was “inactive”. For `CC(C)CCCCCCOC(=O)c1ccccc1C(=O)OCCCCCCC(C)C`, the Potency was “inactive”.

Test system: not listed separately
Test: cAMP Responsive Elements (CRE) small molecule agonists, cell-based qHTS assay (AID 1963590)
Conditions: CRE-bla HEK293T, beta-lactamase FRET ratio, 3 h; series mostly up to 92.4 µM
How it was run: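 CRE-bla HEK 293T cells, 2,000/well in DMEM with 10% dialyzed FBS and 25 mM HEPES, pre-incubated 18 h at 37 C, then exposed to compound 3 h at 37 C. Beta-lactamase reporter read with LiveBLAzer B/G FRET substrate after 2 h at room temperature.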
In the case of `Clc1cccc(Cl)c1`, the Potency is reported as “inactive”. In the case of `ClC(Cl)c1ccccc1`, the Potency is reported as “inactive”. With `Clc1cccc(C(Cl)(Cl)Cl)n1` the Potency was “inactive”. In the case of `COP(=O)(NC(C)=O)SC` (stereo not drawn), the Potency is reported as “inactive”. In the case of `CC(C)N1C(=O)c2ccccc2NS1(=O)=O`, the Potency is reported as “inactive”. With `COP(=O)(OC)OC` the Potency was “inactive”. For `CCN(CC)C(=O)/C(Cl)=C(\C)OP(=O)(OC)OC`, the Potency was “inactive”. In the case of `CCCCCCCCCCCCCCCl`, the Potency is reported as “inactive”. In the case of `O=C(NC(=O)c1ccccc1Cl)Nc1ccc(OC(F)(F)F)cc1`, the Potency is reported as “inactive”. For `c1ccc(C2CO2)cc1` (stereo not drawn), the Potency was “inactive”. In the case of `ClCCOCCCl`, the Potency is reported as “inactive”. For `Oc1cccc2cccnc12`, the Potency was “inactive”. In the case of `CN=C=O`, the Potency is reported as “inactive”. With `CC(O)CCO` (stereo not drawn) the Potency was “inactive”. In the case of `CCOP(=S)(OCC)Oc1ccc([N+](=O)[O-])cc1`, the Potency is reported as “inactive”. With `C=CC(Cl)CCl` (stereo not drawn) the Potency was “inactive”. With `CN(CCCC(=O)c1cccnc1)N=O` the Potency was “inactive”. In the case of `Cc1ccc(N)c(C)c1`, the Potency is reported as “inactive”. With `N#CCCCCC#N` the Potency was “inactive”. With `CCCCC(CC)C(=O)Cl` (stereo not drawn) the Potency was “inactive”. With `O=C(CCl)c1ccc(Cl)cc1Cl` the Potency was “inactive”. With `O=P(Oc1ccccc1)(Oc1ccccc1)Oc1ccccc1` the Potency was “inactive”. For `CCCCCCCCCCCCn1cc[n+](C)c1`, the Potency was “inactive”. In the case of `Cc1[nH]c(=O)n(C(C)(C)C)c(=O)c1Cl`, the Potency is reported as “inactive”. With `CCCCCC[n+]1ccccc1` the Potency was “inactive”. For `NN=C(N)N`, the Potency was “inactive”. With `O=c1[nH]c2ccccc2c(=O)o1` the Potency was “inactive”. For `CC(C)CCCCCCOC(=O)c1ccccc1C(=O)OCCCCCCC(C)C`, the Potency was “inactive”.
